PubChem BioAssay AID588405 (Sanford-Burnham Center for Chemical Genomics, 2011)
Hit rate of the full screen: of about 360,000 compounds, about 6,200 (1.7%) were called active. For the sample, actives were picked, then their nearest neighbours and some compounds at random. Unmarked numbers belong to inactive results.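 The calls were made as follows: active = inhibition of at least 50% at 20 µM; inactive = the rest.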

Experiment: inhibition of PEG-3 promoter activity – cell-based, HeLa, luciferase luminescence, primary screen (AID 588405)
Settings: HeLa PEG-Prom luciferase reporter, overnight, at 20 µM, hits give high values

Row | Compound | inhibition
1 | CC(C)(C)c1cc(C(=O)N/N=C/c2ccc([N+](=O)[O-])s2)n[nH]1 | 50.6% (active)
2 | O=C(/C=C/c1ccc(Cl)c([N+](=O)[O-])c1)c1cccnc1 | 105% (active)
3 | OC[C@@H]1CN(Cc2cccs2)C[C@H](n2cnc3c(Nc4ccccc4)ncnc32)O1 | -9.51%
4 | CC1=CC(C)(C)NC(=S)N1NC(=O)c1ccccc1Cl | -9.1%
5 | CC(C)c1ccccc1OCC(O)CN(CC(O)COc1cccc2ccccc12)C(C)C (stereo not given) | 110% (active)
6 | Cc1cc(C)n2nc(C(=O)OC(C)C(=O)c3cc(C)c(C)cc3C)nc2n1 (stereo not given) | -10.9%
7 | O=C(O)CC1S/C(=N\N=C/c2ccccc2O)N(c2ccc(O)cc2)C1=O (stereo not given) | -0.29%
8 | CSc1ccc(CNC(=O)C2(C)CCCN2C)cc1 (stereo not given) | 7.21%
9 | CCCCC1S/C(=N/N=C/c2cccs2)NC1=O (stereo not given) | -0.95%
10 | COc1ccc(Cl)cc1N(CC(=O)N/N=C/c1ccc(OCC(N)=O)cc1)S(C)(=O)=O | -7.79%
11 | COc1cc(CN2CCNC(=O)C2CC(=O)NCCc2ncccc2C)cc(OC)c1 (stereo not given) | -16.1%
12 | O=C(c1snnc1-c1ccccc1)N1CCOCC1 | 11.7%
13 | COc1ccc2sc(-c3ccc(S(C)(=O)=O)cc3)c(-c3ccc(C(N)=O)cc3)c2c1 | 3.59%
14 | CCc1nc2c(OCc3ccc(C(F)(F)F)cc3)cccn2c1N(C)C(=O)CC(C)C | 15.7%
15 | O=S(=O)(c1cccs1)N1CCN(Cc2ccccc2)CC1 | 0.76%
16 | Cc1cc(Br)cn2c(Cc3ccccc3C(F)(F)F)c(C3CCCCC3)nc12 | 5.05%
17 | O=C(/C=C/c1ccc([N+](=O)[O-])o1)NNC(=O)c1ccc(F)cc1 | 99.4% (active)
18 | CCN1CCC2(CC1)N=C(c1ccc(F)cc1)C(=S)N2C(=O)c1ccc(C)cc1 | 90% (active)
19 | CCCCNC(=O)c1nc(C2CCN(S(=O)(=O)c3ccc(F)c(F)c3)CC2)oc1-c1cccc(C(F)(F)F)c1 | 13.3%
20 | CCn1c(=O)c(=O)[nH]c2c(=O)oc3ccc(S(=O)(=O)Nc4ccc(OC)cc4)cc3c21 | -5.21%
21 | CN(C)C(=O)c1cccc(-c2cnc3c(NC=O)cc(-c4ccc(F)cc4)cn23)c1 | 35.5%
22 | COC(=O)CCCCC1=CCC2C(=O)C=C(O)C2C1 (stereo not given) | 0.22%
23 | CC(C)NC(=O)C1(C)CCCCN1Cc1cccc(C(F)(F)F)c1 (stereo not given) | -13.2%
24 | Nc1nonc1-n1nnc(C(=O)N/N=C/c2cc(Br)ccc2O)c1CSC1=NCCS1 | 56.4% (active)
25 | O=C(Nc1cccc(F)c1)NC1CCCCCCC1 | -273%
